# Data taken from PubChem BioAssay (EPA / NIEHS).
# Results filed as inconclusive are left out. Calls of active or inactive are those of the source. The calls were made as follows, unless noted: active = hit-call score of the fitted dose curve at least 0.9, where 1 is the maximum; inconclusive = response in the unintended direction; inactive = score below 0.9.
# Legend:
# [1] = molecular target: Voltage-gated inwardly rectifying potassium channel KCNH2 (Homo sapiens) (UniProt Q12809); assay: NVS_IC_hKhERGCh: NovaScreen (NVS) Ion Channel Assay for human Potassium Channel ERG (KhERGCh) (AID 2283333)
# Method in brief: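 Membranes from CHO cells expressing human ERG; displacement of radioligand measured by filtration and scintillation after 0.75 h. Single-concentration duplicate screen at 25 uM, then concentration-response for actives; DMSO baseline.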
# [2] = molecular target: Glutamate receptor ionotropic, kainate 1 (Rattus norvegicus) (UniProt P22756); assay: NVS_IC_rKAR: NovaScreen (NVS) Ion Channel Assay for rat Kainic Acid Receptors (KAR) (AID 2283334; active = hit-call score of the fitted dose curve at least 0.9, where 1 is the maximum; inactive = score below 0.9)
# Method in brief: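 Rat forebrain membrane preparation incubated 1 h with radioligand and test chemical; bound signal read by filtration and scintillation. Single-concentration screen at 25 uM, then concentration series to 50 uM maximum.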
# [3] = molecular target: bovine Gamma-Aminobutyric Acid Type A Receptor BDZ, alpha 5 site (GABARa5), GABRA5 (gene 523515) (UniProt Q08E50); assay: NVS_LGIC_bGABARa5: NovaScreen (NVS) Ligand-Gated Ion Channel Assay for bovine Gamma-Aminobutyric Acid Type A Receptor BDZ, alpha 5 site (GABARa5) (AID 2283323)
# Method in brief: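 Tested first in duplicate at a single 25 uM, with hits re-run in concentration series to a 50 uM maximum. Bovine hippocampal membranes; specific radioligand displacement measured by filter scintillation counting 1 hr post-dose.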
# [4] = molecular target: rat Gamma-Aminobutyric Acid Type A Receptor, Non-Selective (GABAR-NonSelective), Gabra1 (gene 29705) (UniProt P62813); assay: NVS_LGIC_rGABAR_NonSelective: NovaScreen (NVS) Ligand-Gated Ion Channel Assay for rat Gamma-Aminobutyric Acid Type A Receptor, Non-Selective (GABAR-NonSelective) (AID 2283326)
# Method in brief: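 Compounds were first screened in duplicate at 25 uM, with actives run as singleton concentration series (max 50 uM). Binding of a radioligand to rat whole-brain GABA-A preparation was measured by filtration and scintillation counting after 1 h, DMSO baseline.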
# [5] = molecular target: human Peripheral-type Benzodiazepine Receptor (PBR), TSPO (gene 706) (UniProt P30536); assay: NVS_MP_hPBR: NovaScreen (NVS) Membrane Protein Assay for human Peripheral-type Benzodiazepine Receptor (PBR) (AID 2283331);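 also: hits reduce radioligand binding relative to DMSO baseline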
# Method in brief: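 Using human colon-derived membranes, this one-endpoint binding test reads radioligand loss by scintillation after 1 h. Screening started at 25 uM in duplicate, with positive and negative controls on every plate, and actives moved to dose series.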
# [6] = molecular target: rat Opioid Receptor, Non-selective Binding, Oprm1 (gene 25601) (UniProt P33535); assay: NVS_GPCR_rOpiate_NonSelective: NovaScreen (NVS) G Protein-Coupled Receptor Assay for rat Opioid Receptor, Non-selective Binding (AID 2283318)
# Method in brief: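 Filter-based radioligand displacement using rat forebrain membrane preparations, measured 1.5 h post-dosing. Single-concentration duplicate screen at 25 uM, follow-up in concentration series; activity taken as signal loss relative to DMSO.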
# [7] = NVS_IC_rCaDHPRCh_L: NovaScreen (NVS) Ion Channel Assay for rat Calcium Channel, Type L, Dihydropyridine Site (CaDHPRCh_L) (AID 2283320)
# Method in brief: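 Rat cortex membrane preparation; dihydropyridine-site radioligand displacement read 1 h post-dose by filtration and scintillation. Primary single-point screen 25 uM in duplicate, then concentration series to 50 uM maximum; DMSO as negative control.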
# [8] = molecular target: Sodium channel protein type 1 subunit alpha (Rattus norvegicus) (UniProt P04774); assay: NVS_IC_rNaCh_site2: NovaScreen (NVS) Ion Channel Assay for rat Sodium Channel, Site 2 (NaCh) (AID 2283322);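 also: hit means loss of radioligand binding signal relative to DMSO so AC50 marks displacement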
# Method in brief: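 Initial duplicate single-point testing at 25 uM, followed by concentration-response runs for actives. Binding of radioligand to rat forebrain membranes quantified after 1 h via filter-based radiodetection.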
# [9] = molecular target: human Androgen Receptor (AR), AR (gene 367) (UniProt P10275); assay: NVS_NR_hAR: NovaScreen (NVS) Nuclear Receptor Binding Assay for human Androgen Receptor (AR) (AID 2283332)
# Method in brief: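 Actives from a duplicate 25 uM single-point screen went on to concentration series. Read-out after 20 h was scintillation counting of displaced radioligand in LnCAP extract, with DMSO as baseline.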
# [10] = NVS_IC_rCaBTZCHL: NovaScreen (NVS) Ion Channel Assay for Calcium Channel, Type L, Benzothiazepine Site (CaBTZCHL) (AID 2283337)
# Method in brief: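 Rat cortical membrane preparation, cell-free. Radioligand displaced by test chemical; 1.5 h incubation; filtration, scintillation count. DMSO = negative control/baseline. Primary: duplicate, 25 uM; secondary: concentration series.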
# [11] = molecular target: rat Glutamate, AMPA Site (AMPA), Gria1 (gene 50592) (UniProt P19490); assay: NVS_LGIC_rAMPA: NovaScreen (NVS) Ligand-Gated Ion Channel Assay for rat Glutamate, AMPA Site (AMPA) (AID 2283324)
# Method in brief: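 Screening at 25 uM in duplicate preceded concentration series reaching 50 uM for qualifying compounds. Radioligand displacement on rat forebrain membranes, 1 h, filter-based scintillation readout; reduced binding relative to DMSO.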
# [12] = molecular target: rat Thyrotropin Releasing Hormone Receptor (TRH), Trhr (gene 25570) (UniProt Q01717); assay: NVS_GPCR_rTRH: NovaScreen (NVS) G Protein-Coupled Receptor Assay for rat Thyrotropin Releasing Hormone Receptor (TRH) (AID 2283329);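 also: hit means lower bound tracer signal versus DMSO baseline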
# Method in brief: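 Cell-free radioligand binding on rat forebrain membranes; bound tracer measured by filter-based scintillation counting 4 hours after dosing. Loss of signal versus DMSO baseline indicates displacement; primary screen at 25 uM in duplicate, actives then run in concentration series.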
# [13] = molecular target: human Serotonin, 5-Hydroxytryptamine Receptor 3 (5HT3), HTR3A (gene 3359) (UniProt P46098); assay: NVS_LGIC_h5HT3: NovaScreen (NVS) Ligand-Gated Ion Channel Assay for human Serotonin, 5-Hydroxytryptamine Receptor 3 (5HT3) (AID 2283325)
# Method in brief: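 Initially tested at 25 uM in duplicate, then up to 50 uM in concentration-response for actives, compounds competed with a radioligand for HEK293-derived human 5-HT3 receptor. Bound counts were measured by filtration and scintillation at 1 h; loss of signal versus DMSO.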
# [14] = molecular target: rat Neonicotinoid receptor (NNR), Chrna7 (gene 25302) (UniProt Q05941); assay: NVS_LGIC_rNNR_BungSens: NovaScreen (NVS) Ligand-Gated Ion Channel Assay for rat Neonicotinoid receptor (NNR) (AID 2283315)
# Method in brief: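 Rat cortical membrane preparation incubated 2.5 h with tritiated or iodinated radioligand and test chemical. Bound radioactivity was filtered and counted by scintillation, and displacement was analysed against DMSO.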
# [15] = molecular target: human Constitutive Androstane Receptor (CAR), NR1I3 (gene 9970) (UniProt Q14994); assay: NVS_NR_hCAR_Agonist: NovaScreen (NVS) Nuclear Receptor Binding Assay for human Constitutive Androstane Receptor Agonism (CAR) (AID 2283328)
# Method in brief: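 Actives from a 25 uM duplicate screen were retested in singleton concentration series to 50 uM max. Biochemical TR-FRET assay on extracted CAR protein measured 1 h post-dose, with signal increase over DMSO control.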
# [16] = molecular target: Small conductance calcium-activated potassium channel protein 1 (Rattus norvegicus) (UniProt P70606); assay: NVS_IC_rKCaCh: NovaScreen (NVS) Ion Channel Assay for rat Potassium Channel, Ca2+ Act., VI (KCaCh) (AID 2283336)
# Method in brief: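 Filter-based scintillation counting of radioligand bound to rat forebrain membrane preparations, measured 1 h after compound addition. Primary screen used 25 uM in duplicate, with concentration-response follow-up; signal decrease relative to DMSO marks activity.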
# [17] = molecular target: rat Peripheral-type Benzodiazepine Receptor (PBR), Tspo (gene 24230) (UniProt P16257); assay: NVS_MP_rPBR: NovaScreen (NVS) Membrane Protein Assay for rat Peripheral-type Benzodiazepine Receptor (PBR) (AID 2283335)
# Method in brief: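 Single-concentration duplicate screening at 25 uM preceded concentration-series retesting of actives. Binding of a specific radioligand to rat kidney membrane PBR was read by filtration radiodetection after 1 h, with plate-wise positive and negative controls.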
# [18] = system: NCBI gene 24521; assay: NVS_IC_rKATPCh: NovaScreen (NVS) Ion Channel Assay for rat Potassium Channel, ATP-Sensitive (KATPCh) (AID 2283319)
# Method in brief: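 Primary duplicate screen at 25 uM, then singleton concentration series to 50 uM maximum, in a rat cortex membrane radioligand displacement assay. Binding measured by filtration and scintillation 2 h post-dose; DMSO baseline.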
# [19] = molecular target: rat Glutamate, NMDA Agonist Site (GluNMDA), Grin1 (gene 24408) (UniProt P35439); assay: NVS_LGIC_rGluNMDA_Agonist: NovaScreen (NVS) Ligand-Gated Ion Channel Assay for rat Glutamate, NMDA Agonist Site (GluNMDA) (AID 2283327)
# Method in brief: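 Radioligand displacement at the agonist site on rat forebrain membrane preparations, read by filter scintillation after 1 h. Chemicals were first run at 25 uM in duplicate; those passing threshold were titrated to a 50 uM maximum.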
# [20] = molecular target: rat Vasopressin 1 Receptor (V1), Avpr1a (gene 25107) (UniProt P30560); assay: NVS_GPCR_rV1: NovaScreen (NVS) G Protein-Coupled Receptor Assay for rat Vasopressin 1 Receptor (V1) (AID 2283316)
# Method in brief: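 Concentration-response up to 50 uM for chemicals passing a threshold such as 30% inhibition in an initial duplicate 25 uM screen. Displacement of radioligand from rat liver membranes measured after 1.5 h by filtration and scintillation.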
# rat Neonicotinoid receptor (NNR), Chrna7 (gene 25302), sequence (Q05941 whole entry, looked up): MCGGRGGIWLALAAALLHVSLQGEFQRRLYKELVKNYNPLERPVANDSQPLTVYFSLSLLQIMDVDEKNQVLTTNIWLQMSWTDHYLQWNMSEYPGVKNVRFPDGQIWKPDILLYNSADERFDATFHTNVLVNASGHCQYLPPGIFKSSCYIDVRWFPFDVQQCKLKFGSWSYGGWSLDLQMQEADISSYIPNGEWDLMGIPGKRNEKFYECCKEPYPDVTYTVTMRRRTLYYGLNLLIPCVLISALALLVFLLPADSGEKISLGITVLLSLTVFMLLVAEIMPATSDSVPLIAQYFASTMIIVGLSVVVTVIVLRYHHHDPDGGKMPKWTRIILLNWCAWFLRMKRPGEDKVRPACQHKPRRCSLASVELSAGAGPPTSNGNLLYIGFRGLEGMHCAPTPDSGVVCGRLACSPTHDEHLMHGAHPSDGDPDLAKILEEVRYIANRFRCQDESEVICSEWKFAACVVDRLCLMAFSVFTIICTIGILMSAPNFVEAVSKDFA
# Glutamate receptor ionotropic, kainate 1 (Rattus norvegicus), sequence (P22756 whole entry, looked up): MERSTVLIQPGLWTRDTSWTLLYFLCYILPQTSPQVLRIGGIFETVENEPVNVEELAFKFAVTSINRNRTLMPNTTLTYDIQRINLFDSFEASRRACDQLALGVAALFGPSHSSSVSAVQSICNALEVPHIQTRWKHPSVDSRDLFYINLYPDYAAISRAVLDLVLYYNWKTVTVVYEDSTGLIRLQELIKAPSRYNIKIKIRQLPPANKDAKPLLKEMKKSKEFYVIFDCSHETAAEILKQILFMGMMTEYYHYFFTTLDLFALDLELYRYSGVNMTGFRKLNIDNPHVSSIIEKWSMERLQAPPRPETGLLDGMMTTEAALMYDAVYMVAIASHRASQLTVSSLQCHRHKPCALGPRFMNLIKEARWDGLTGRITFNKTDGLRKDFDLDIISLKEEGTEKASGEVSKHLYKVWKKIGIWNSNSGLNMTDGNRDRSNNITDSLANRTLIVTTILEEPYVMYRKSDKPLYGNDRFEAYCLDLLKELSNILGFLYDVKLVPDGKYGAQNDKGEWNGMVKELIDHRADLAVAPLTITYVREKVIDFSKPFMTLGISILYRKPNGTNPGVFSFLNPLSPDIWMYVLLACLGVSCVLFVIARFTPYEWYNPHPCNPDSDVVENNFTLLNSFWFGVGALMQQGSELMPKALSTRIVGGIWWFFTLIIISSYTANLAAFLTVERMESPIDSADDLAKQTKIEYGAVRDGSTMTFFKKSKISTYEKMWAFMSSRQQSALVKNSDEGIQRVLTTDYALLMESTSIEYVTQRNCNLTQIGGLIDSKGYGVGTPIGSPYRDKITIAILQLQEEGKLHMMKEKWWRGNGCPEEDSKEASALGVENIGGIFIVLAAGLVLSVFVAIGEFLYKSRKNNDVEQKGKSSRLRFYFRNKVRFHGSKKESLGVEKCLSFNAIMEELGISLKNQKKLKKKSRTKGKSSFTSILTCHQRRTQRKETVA
# human Peripheral-type Benzodiazepine Receptor (PBR), TSPO (gene 706), sequence (P30536 whole entry, looked up): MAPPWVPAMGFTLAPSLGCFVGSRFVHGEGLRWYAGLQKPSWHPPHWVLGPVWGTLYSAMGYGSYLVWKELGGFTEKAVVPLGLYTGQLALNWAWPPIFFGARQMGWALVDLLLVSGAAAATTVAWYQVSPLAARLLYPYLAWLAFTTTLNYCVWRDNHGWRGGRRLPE
# human Constitutive Androstane Receptor (CAR), NR1I3 (gene 9970), sequence (Q14994 whole entry, looked up): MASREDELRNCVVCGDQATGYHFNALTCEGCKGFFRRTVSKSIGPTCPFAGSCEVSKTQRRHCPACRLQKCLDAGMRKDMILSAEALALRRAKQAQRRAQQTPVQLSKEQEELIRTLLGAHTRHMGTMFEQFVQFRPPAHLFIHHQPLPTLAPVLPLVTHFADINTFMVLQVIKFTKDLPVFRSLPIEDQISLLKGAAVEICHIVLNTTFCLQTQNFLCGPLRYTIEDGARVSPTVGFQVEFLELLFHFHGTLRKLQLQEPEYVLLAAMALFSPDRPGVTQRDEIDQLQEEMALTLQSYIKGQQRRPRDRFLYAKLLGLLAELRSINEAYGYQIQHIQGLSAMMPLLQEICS
# Voltage-gated inwardly rectifying potassium channel KCNH2 (Homo sapiens), sequence (Q12809 whole entry, looked up): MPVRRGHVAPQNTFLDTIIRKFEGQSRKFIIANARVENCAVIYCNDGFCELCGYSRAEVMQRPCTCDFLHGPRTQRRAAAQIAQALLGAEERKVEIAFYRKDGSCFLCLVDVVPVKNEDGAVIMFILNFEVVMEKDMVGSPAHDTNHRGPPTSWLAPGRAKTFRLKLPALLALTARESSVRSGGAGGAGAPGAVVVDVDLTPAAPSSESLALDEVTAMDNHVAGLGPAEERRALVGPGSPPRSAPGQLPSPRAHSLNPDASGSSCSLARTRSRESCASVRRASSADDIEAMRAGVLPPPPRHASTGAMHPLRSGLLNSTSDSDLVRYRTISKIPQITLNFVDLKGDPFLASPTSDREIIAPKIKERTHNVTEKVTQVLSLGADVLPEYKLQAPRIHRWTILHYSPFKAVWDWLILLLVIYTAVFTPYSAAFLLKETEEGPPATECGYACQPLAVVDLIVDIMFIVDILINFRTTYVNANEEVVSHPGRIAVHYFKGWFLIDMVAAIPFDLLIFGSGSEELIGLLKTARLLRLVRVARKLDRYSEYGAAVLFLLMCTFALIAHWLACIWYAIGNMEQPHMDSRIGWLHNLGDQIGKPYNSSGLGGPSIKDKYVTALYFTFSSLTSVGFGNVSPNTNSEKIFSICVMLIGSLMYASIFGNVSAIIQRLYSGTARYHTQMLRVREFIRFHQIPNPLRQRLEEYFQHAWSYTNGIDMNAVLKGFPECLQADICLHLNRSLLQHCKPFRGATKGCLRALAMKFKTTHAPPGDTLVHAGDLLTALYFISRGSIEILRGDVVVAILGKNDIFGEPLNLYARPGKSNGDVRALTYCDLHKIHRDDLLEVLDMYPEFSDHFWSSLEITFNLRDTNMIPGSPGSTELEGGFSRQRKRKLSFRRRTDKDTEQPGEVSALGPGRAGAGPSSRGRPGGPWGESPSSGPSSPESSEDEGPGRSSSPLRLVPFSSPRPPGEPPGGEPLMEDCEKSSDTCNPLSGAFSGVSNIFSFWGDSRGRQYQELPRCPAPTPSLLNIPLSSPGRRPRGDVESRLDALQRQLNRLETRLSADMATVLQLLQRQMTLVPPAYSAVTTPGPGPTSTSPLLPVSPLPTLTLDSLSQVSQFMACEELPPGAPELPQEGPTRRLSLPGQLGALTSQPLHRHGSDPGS
# rat Gamma-Aminobutyric Acid Type A Receptor, Non-Selective (GABAR-NonSelective), Gabra1 (gene 29705), sequence (P62813 whole entry, looked up): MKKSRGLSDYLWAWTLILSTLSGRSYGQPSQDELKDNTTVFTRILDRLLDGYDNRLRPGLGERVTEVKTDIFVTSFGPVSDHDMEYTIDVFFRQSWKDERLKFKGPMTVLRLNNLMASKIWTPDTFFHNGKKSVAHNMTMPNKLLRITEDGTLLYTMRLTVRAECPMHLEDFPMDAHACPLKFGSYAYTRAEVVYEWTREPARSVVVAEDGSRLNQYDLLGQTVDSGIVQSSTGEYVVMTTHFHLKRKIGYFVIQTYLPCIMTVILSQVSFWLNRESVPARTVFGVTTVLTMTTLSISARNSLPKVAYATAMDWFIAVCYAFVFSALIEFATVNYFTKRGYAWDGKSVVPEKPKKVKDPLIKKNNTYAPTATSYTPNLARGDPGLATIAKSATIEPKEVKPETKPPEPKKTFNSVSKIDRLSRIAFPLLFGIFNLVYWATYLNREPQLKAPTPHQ
# rat Glutamate, AMPA Site (AMPA), Gria1 (gene 50592), sequence (P19490 whole entry, looked up): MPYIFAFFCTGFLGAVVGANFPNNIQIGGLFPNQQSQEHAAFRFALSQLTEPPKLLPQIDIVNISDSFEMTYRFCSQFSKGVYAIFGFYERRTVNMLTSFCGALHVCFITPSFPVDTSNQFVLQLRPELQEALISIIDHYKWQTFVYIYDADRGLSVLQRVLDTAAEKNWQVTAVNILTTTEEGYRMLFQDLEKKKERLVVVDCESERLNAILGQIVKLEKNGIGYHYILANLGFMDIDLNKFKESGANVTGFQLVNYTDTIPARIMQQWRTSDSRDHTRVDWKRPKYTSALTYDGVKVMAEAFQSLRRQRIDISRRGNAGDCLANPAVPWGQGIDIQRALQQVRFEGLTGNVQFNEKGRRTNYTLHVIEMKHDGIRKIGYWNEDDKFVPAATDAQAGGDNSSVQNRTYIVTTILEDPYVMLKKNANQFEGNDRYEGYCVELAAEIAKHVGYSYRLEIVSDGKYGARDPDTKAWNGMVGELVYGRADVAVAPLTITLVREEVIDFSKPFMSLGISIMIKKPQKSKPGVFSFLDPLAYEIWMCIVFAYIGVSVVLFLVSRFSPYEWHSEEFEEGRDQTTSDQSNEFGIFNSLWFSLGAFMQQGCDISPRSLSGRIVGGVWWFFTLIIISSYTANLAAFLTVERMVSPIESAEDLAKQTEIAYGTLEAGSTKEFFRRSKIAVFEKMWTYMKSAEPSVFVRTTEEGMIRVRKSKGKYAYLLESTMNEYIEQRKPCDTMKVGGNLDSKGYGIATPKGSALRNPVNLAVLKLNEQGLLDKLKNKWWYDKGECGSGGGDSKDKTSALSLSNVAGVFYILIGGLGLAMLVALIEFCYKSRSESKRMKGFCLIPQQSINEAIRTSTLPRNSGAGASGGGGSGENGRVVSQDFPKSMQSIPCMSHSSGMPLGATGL
# rat Peripheral-type Benzodiazepine Receptor (PBR), Tspo (gene 24230), sequence (P16257 whole entry, looked up): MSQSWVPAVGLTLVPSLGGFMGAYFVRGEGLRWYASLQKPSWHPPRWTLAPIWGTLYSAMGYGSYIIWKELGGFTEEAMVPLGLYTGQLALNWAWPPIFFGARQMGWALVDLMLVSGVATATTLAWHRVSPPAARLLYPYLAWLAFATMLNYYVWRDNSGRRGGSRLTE
compound,measurement,setting,value
OC[C@H]1O[C@@](CO)(O[C@H]2O[C@H](CO)[C@@H](O)[C@H](O)[C@H]2O)[C@@H](O)[C@@H]1O,outcome,[1],inactive
same,outcome,[2],inactive
CCOc1ccc2[nH]cc(C(=O)NCc3ccccc3)c(=O)c2n1,AC50,[3],0.0253 µM (active)
same,outcome,[4],inactive
c1ccc2cc3ccccc3cc2c1,outcome,[5],inactive
C=CCc1cc(S(=O)(=O)c2ccc(O)c(CC=C)c2)ccc1O,AC50,[6],13.1 µM (active)
same,AC50,[7],8.51 µM (active)
same,AC50,[8],22.5 µM (active)
same,AC50,[9],6.16 µM (active)
same,outcome,[2],inactive
same,outcome,[10],inactive
O=C(O)c1cccc(C[C@@H]2COc3ccc(OCc4nc5cc(F)ccc5s4)cc3[C@@H]2O)c1,outcome,[2],inactive
COCc1nnc(-c2ccc[n+]([O-])c2)n1-c1c(Cl)c(Cl)cc2[nH]c(=O)c(=O)[nH]c12,AC50,[11],12.6 µM (active)
Cc1nccn1-c1ccc(Sc2cccc(C3(C(N)=O)CCOCC3)c2)cc1,outcome,[6],inactive
same,AC50,[8],17.7 µM (active)
same,outcome,[10],inactive
O=S(=O)(O)c1ccc(N=Nc2c(O)ccc3cc(S(=O)(=O)O)ccc23)cc1,AC50,[1],12.3 µM (active)
same,outcome,[2],inactive
OCC(CO)(CO)CO,outcome,[12],inactive
c1ccc2c(c1)-c1cccc3c1c-2cc1ccccc13,outcome,[13],inactive
C[C@@H](Oc1ccc(CNC(=O)c2cccnc2Oc2ccc3c(c2)OCO3)c(F)c1)C(=O)O,AC50,[5],20.8 µM (active)
COc1cc(C(C)C)c2c(c1)S(=O)(=O)N(COc1cc(=O)n3cccc(OCCN4CCCCC4)c3n1)C2=O,outcome,[14],inactive
same,AC50,[8],4.01 µM (active)
same,outcome,[15],inactive
same,AC50,[10],3.14 µM (active)
O=C1CN(N=Cc2ccc([N+](=O)[O-])o2)C(=O)N1,outcome,[11],inactive
same,outcome,[13],inactive
CCc1cccc(CC)c1N,outcome,[11],inactive
OC(CCl)CCl,AC50,[4],4.96 µM (active)
Cc1nc(-c2ccccn2)ncc1C(=O)Nn1cc(C)c2cc(F)ccc21,outcome,[15],inactive
same,outcome,[16],inactive
CCCCN1C(=O)[C@@H]([C@H](O)C2CCCCC2)NC(=O)C12CCN(Cc1ccc(Oc3ccc(C(=O)O)cc3)cc1)CC2,outcome,[1],inactive
CC(C)C(=O)Nc1ccc([N+](=O)[O-])c(C(F)(F)F)c1,outcome,[5],inactive
same,AC50,[17],4.95 µM (active)
same,outcome,[10],inactive
O=C(O)c1cccc(C(=O)O)c1,outcome,[18],inactive
Cc1ncc([C@@H](CCCCCCc2ccc3c(n2)NCCC3)CC(=O)O)cn1,AC50,[6],25 µM (active)
OCc1ccccc1,outcome,[16],inactive
O=C(O)[C@H](O)[C@@H](O)C(=O)O,outcome,[18],inactive
O=c1[nH]cnc2c1ncn2[C@H]1CC[C@@H](CO)O1,outcome,[13],inactive
CCn1nc(C)c2c1C(=O)NCC(c1ccc(O)cc1)=N2,outcome,[6],inactive
same,outcome,[18],inactive
same,outcome,[7],inactive
same,outcome,[8],inactive
same,outcome,[13],inactive
same,outcome,[19],inactive
same,outcome,[10],inactive
OCCOCCOCCO,outcome,[11],inactive
same,outcome,[15],inactive
Cc1ccc(S(=O)(=O)NC(=O)NN2CCCCCC2)cc1,AC50,[18],3.58 µM (active)
CCCCCCCCN(C)C,outcome,[10],inactive
CC1(C)C(=O)N(Cl)C(=O)N1Cl,outcome,[16],inactive
CCCOc1ccc(S(=O)(=O)N2CCN(CC)CC2)cc1-c1nc2c(CC)n(Cc3ccccn3)nc2c(=O)[nH]1,outcome,[3],inactive
COc1cc2c(c(OC)c1OC)-c1ccc(OC)c(=O)cc1[C@@H](NC(C)=O)CC2,outcome,[2],inactive
CCCCCCCCCCCCCCCCOS(=O)(=O)O,AC50,[13],17.3 µM (active)
NC(=O)N1c2ccccc2C=Cc2ccccc21,outcome,[8],inactive
same,AC50,[4],4.66 µM (active)
CCCC(CCC)C(=O)O,outcome,[4],inactive
CCCCCCCCCC,outcome,[14],inactive
same,AC50,[20],25 µM (active)
same,outcome,[8],inactive
same,outcome,[11],inactive
same,outcome,[19],inactive
c1ccc(C(O[C@@H]2CCCN(CCc3ccc4c(c3)OCO4)C2)c2ccccc2)cc1,outcome,[14],inactive
same,AC50,[6],2.71 µM (active)
same,AC50,[7],6.43 µM (active)
same,AC50,[8],0.832 µM (active)
same,outcome,[3],inactive
same,outcome,[1],inactive
same,outcome,[17],inactive
same,AC50,[10],0.428 µM (active)
CCN(CC)C(=S)SSC(=S)N(CC)CC,AC50,[20],15.6 µM (active)
same,outcome,[11],inactive
same,outcome,[13],inactive
same,AC50,[5],3.21 µM (active)
same,AC50,[17],0.31 µM (active)
